Source: PubChem BioAssay (Tox21)
Records with an inconclusive call do not appear. The source made the active and inactive calls. The call rests on the fitted dose curve; in most records, active means well fitted curve in the direction sought with a large enough effect in the repeat runs; inconclusive means weak or mixed curves; inactive means no such curve, though single readings can be large; an effect the other way counts as inactive or inconclusive.

Legend:
[1] = A CellTox Green Cytotoxicity Assay to monitor cytotoxicity in HEK293 cells - 40 hour (AID 1224871); further: nearly all actives have a fitted effect of over 45% in size; further: potency means the concentration at half of the fitted maximal effect
In short: (§1)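 Fluorescence intensity, read at 0, 8, 16, 24, 32 and 40 h of compound treatment, reflected dye binding to DNA of dead HEK293 cells; compounds (23 nL, DMSO) were added 5 h after plating cells with reagent.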

[2] = qHTS RealTime-Glo MT Cell Viability Assay in HEK293 cells - 16 hour (AID 1224872); further: nearly all actives have a fitted effect of over 50% in size; further: potency means the concentration at half of the fitted maximal effect
In short: (§2)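 Viability tracked continuously by luminescence as live cells reduce a prosubstrate for NanoLuc; HEK293 cells preincubated 5 h, compound-treated at 37 C, and read at 0, 8, 16, 24, 32 and 40 h.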

[3] = qHTS RealTime-Glo MT Cell Viability Assay in HepG2 cells - 8 hour (AID 1224873); further: nearly all actives have a fitted effect of over 55% in size
In short: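 Real-time viability: cells seeded at 600 per well together with NanoLuc and cell-permeant prosubstrate, compounds added after 5 h incubation. Luminescence tracked at 0, 8, 16, 24, 32 and 40 h of exposure.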

[4] = qHTS RealTime-Glo MT Cell Viability Assay in HEK293 cells - 40 hour (AID 1224874); conditions: RealTime-Glo luminescence; max response: hits give low values; further: nearly all actives have a fitted effect of over 50% in size; further: potency means the concentration at half of the fitted maximal effect
In short: (§3)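 Viable HEK293 cells reduce a cell-permeant prosubstrate; the product diffuses out and is consumed by NanoLuc in the medium to give light. Compounds went in after a 5 h incubation and plates were read over the treatment course.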

[5] = A CellTox Green Cytotoxicity Assay to monitor cytotoxicity in HEK293 cells - 24 hour (AID 1224875); further: nearly all actives have a fitted effect of over 45% in size; further: potency means the concentration at half of the fitted maximal effect
In short: as §1

[6] = A CellTox Green Cytotoxicity Assay to monitor cytotoxicity in HepG2 cells - 16 hour (AID 1224876); further: nearly all actives have a fitted effect of over 45% in size
In short: (§4)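 Using 1536-well format, dye-containing HepG2 suspension was seeded, allowed 5 h at 37 C/5% CO2, dosed by pintool with compounds, positive and negative controls, and imaged for fluorescence across 40 h.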

[7] = qHTS RealTime-Glo MT Cell Viability Assay in HepG2 cells - 32 hour (AID 1224877); further: nearly all actives have a fitted effect of over 55% in size
In short: (§5)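 Viability was tracked continuously by NanoLuc luminescence from prosubstrate reduced by living HepG2 cells, at successive time points over 40 h of compound exposure. Cells with reagent were preincubated 5 h at 37 °C before compound addition.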

[8] = A CellTox Green Cytotoxicity Assay to monitor cytotoxicity in HepG2 cells - 24 hour (AID 1224878); further: nearly all actives have a fitted effect of over 45% in size; further: potency means the concentration at half of the fitted maximal effect
In short: as §4

[9] = A CellTox Green Cytotoxicity Assay to monitor cytotoxicity in HepG2 cells - 40 hour (AID 1224879); further: nearly all actives have a fitted effect of over 40% in size; further: potency means the concentration at half of the fitted maximal effect
In short: as §4

[10] = qHTS RealTime-Glo MT Cell Viability Assay in HEK293 cells - 0 hour (AID 1224880)
In short: as §3

[11] = A CellTox Green Cytotoxicity Assay to monitor cytotoxicity in HEK293 cells - 32 hour (AID 1224881); further: nearly all actives have a fitted effect of over 40% in size; further: potency means the concentration at half of the fitted maximal effect
In short: as §1

[12] = A CellTox Green Cytotoxicity Assay to monitor cytotoxicity in HepG2 cells - 0 hour (AID 1224882); further: nearly all actives have a fitted effect of over 35% in size
In short: as §4

[13] = A CellTox Green Cytotoxicity Assay to monitor cytotoxicity in HEK293 cells - 8 hour (AID 1224884); further: nearly all actives have a fitted effect of over 35% in size
In short: as §1

[14] = qHTS RealTime-Glo MT Cell Viability Assay in HEK293 cells - 24 hour (AID 1224886); further: nearly all actives have a fitted effect of over 50% in size; further: potency means the concentration at half of the fitted maximal effect
In short: as §2

[15] = qHTS RealTime-Glo MT Cell Viability Assay in HEK293 cells - 8 hour (AID 1224887); further: top concentration of the series differs between compounds; nearly all actives have a fitted effect of over 50% in size
In short: as §3

[16] = A CellTox Green Cytotoxicity Assay to monitor cytotoxicity in HEK293 cells - 16 hour (AID 1224888); further: nearly all actives have a fitted effect of over 35% in size
In short: as §1

[17] = qHTS RealTime-Glo MT Cell Viability Assay in HepG2 cells - 0 hour (AID 1224889); further: nearly all actives have a fitted effect of over 50% in size
In short: as §5

[18] = A CellTox Green Cytotoxicity Assay to monitor cytotoxicity in HepG2 cells - 8 hour (AID 1224890); further: nearly all actives have a fitted effect of over 45% in size
In short: as §4

[19] = qHTS RealTime-Glo MT Cell Viability Assay in HepG2 cells - 16 hour (AID 1224885); further: nearly all actives have a fitted effect of over 50% in size
In short: as §5

[20] = A CellTox Green Cytotoxicity Assay to monitor cytotoxicity in HepG2 cells - 32 hour (AID 1224883); further: nearly all actives have a fitted effect of over 50% in size
In short: as §4
On the % scale 0 is the no-effect control and ±100 the full control effect.

CCC1(c2ccccc2)C(=O)NC(=O)NC1=O
inactive: Potency [1] | Potency [2] | Potency [3] | max response [4] 17.3% | Potency [5] | Potency [6] | Potency [7] | Potency [8] | Potency [9] | outcome [10] | Potency [11] | outcome [12] | Potency [13] | Potency [14] | Potency [15] | Potency [16] | Potency [17] | Potency [18]

CC(C)COP(=O)(OCC(C)C)OCC(C)C
inactive: Potency [1] | Potency [2] | Potency [3] | max response [4] 0.408% | Potency [5] | Potency [6] | Potency [7] | Potency [8] | Potency [9] | Potency [11] | outcome [12] | Potency [13] | Potency [19] | Potency [14] | Potency [15] | Potency [16] | Potency [17] | Potency [18]

CC(=O)CCc1ccc2c(c1)OCO2
inactive: Potency [1] | Potency [2] | Potency [3] | max response [4] 0.514% | Potency [5] | Potency [6] | Potency [7] | Potency [8] | Potency [9] | outcome [10] | Potency [11] | outcome [12] | Potency [13] | Potency [19] | Potency [14] | Potency [16] | Potency [17] | Potency [18]

CCC(C)(C)c1cc(-n2nc3ccccc3n2)c(O)c(C(C)(C)CC)c1
inactive: Potency [1] | Potency [3] | Potency [5] | Potency [6] | Potency [7] | Potency [8] | Potency [9] | outcome [10] | Potency [11] | outcome [12] | Potency [13] | Potency [19] | Potency [16] | Potency [17] | Potency [18]
active: Potency [2] 24.9 µM | Potency [4] 22.2 µM | Potency [14] 24.9 µM

c1cc[c]([Hg][c]2ccccc2)cc1
active: Potency [1] 34.7 µM | Potency [2] 34.7 µM | Potency [4] 24.5 µM | Potency [5] 43.6 µM | Potency [8] 43.6 µM | Potency [9] 49 µM | Potency [11] 38.9 µM | Potency [14] 34.7 µM
inactive: Potency [3] | Potency [6] | Potency [7] | outcome [10] | outcome [12] | Potency [13] | Potency [19] | Potency [16] | Potency [17] | Potency [18]

c1cc2c(c(N3CCNCC3)c1)OCCO2
inactive: Potency [1] | Potency [2] | Potency [3] | max response [4] -2.14% | Potency [6] | Potency [7] | Potency [8] | Potency [9] | outcome [10] | Potency [11] | outcome [12] | Potency [20] | Potency [13] | Potency [19] | Potency [14] | Potency [15] | Potency [16] | Potency [17] | Potency [18]

CN(C)CCc1ccc(O)cc1
inactive: Potency [1] | Potency [2] | Potency [3] | max response [4] 11.4% | Potency [5] | Potency [6] | Potency [7] | Potency [8] | Potency [9] | outcome [10] | Potency [11] | outcome [12] | Potency [13] | Potency [19] | Potency [14] | Potency [16] | Potency [17] | Potency [18]

ClC(Cl)C(Cl)Cl
inactive: Potency [1] | Potency [2] | Potency [3] | max response [4] 0.239% | Potency [5] | Potency [7] | outcome [10] | Potency [11] | outcome [12] | Potency [14] | Potency [15] | Potency [16] | Potency [17] | Potency [18]
